The panel holds about 79,000 compounds, 15% with a hit somewhere; the sample as a whole holds those more often. A number with no mark means an inactive call. Calls of active or inactive are those of the source. Rule as the data show it: active = growth inhibition above about 70%; inactive = the rest.

Experiment [1] can be described thus: NCI Yeast Anticancer Drug Screen. Data for the rad50 strain (AID 155).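 Also: 0% = growth of vehicle-only cultures of the same strain.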 The following applies: S. cerevisiae rad50 strain growth inhibition; at 50.0 µM; hits give high values. Put shortly:
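DNA repair mutant yeast, compound exposure, growth read-out; inhibition is taken relative to vehicle.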

Experiment [2] can be described thus: NCI Yeast Anticancer Drug Screen. Data for the mec2-1 strain (AID 157). The following applies: S. cerevisiae mec2-1 strain, at 50.0 µM, hits give high values. Put shortly:
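Vehicle-treated cultures served as reference for growth inhibition of compound-exposed mec2-1 yeast.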

The nature of experiment [3]: NCI Yeast Anticancer Drug Screen. Data for the sgs1 mgt1 strain (AID 161).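 Also: 0% = growth of cultures given vehicle only.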 The following applies: S. cerevisiae sgs1 mgt1 strain, at 50.0 µM, hits give high values. The method in brief: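 Inhibition of yeast growth, normalised to vehicle-treated controls, is reported for a strain bearing genetic alterations in DNA damage repair.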
Experiment [4] can be described thus: NCI Yeast Anticancer Drug Screen. Data for the cln2 rad14 strain (AID 165).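 Also: 0% = growth equal to vehicle treated cultures.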 The conditions noted are these: S. cerevisiae cln2 rad14 strain, at 50.0 µM, hits give high values. The method in brief: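 Each compound was tested on cln2 rad14 yeast. Inhibition of growth was calculated against vehicle-exposed controls.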
Experiment [5] can be described thus: NCI Yeast Anticancer Drug Screen. Data for the bub3 strain (AID 167). The following applies: S. cerevisiae bub3 mutant strain, at 50.0 µM, hits give high values. Put shortly:
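In this screen, a yeast mutant lacking normal mitotic checkpoint function is challenged with compound. Relative growth versus vehicle gives the inhibition value.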

The nature of experiment [6]: NCI Yeast Anticancer Drug Screen. Data for the mlh1 rad18 strain (AID 175). The conditions noted are these: S. cerevisiae mlh1 rad18 strain growth inhibition; at 50.0 µM; hits give high values. Put shortly: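 Vehicle-treated cultures served as the reference for growth inhibition in a yeast strain carrying DNA damage repair alterations exposed to each compound.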

`CC(=O)Oc1ccc(OC(C)=O)c2c(OC(C)=O)ccc(OC(C)=O)c12`: the growth inhibition was 0.45% in experiment [1]; 2.15% in experiment [2]; 1.55% in experiment [3]; -10.3% in experiment [4]; 53.8% in experiment [5]; -6.8% in experiment [6].
For `[Cl][Pt+2][Cl].[NH-]c1ccc(CC(=O)O)cc1[NH-]`, the growth inhibition is 48.4% in experiment [1]; 7.1% in experiment [2]; 23.4% in experiment [3]; 39.8% in experiment [4]; -11.1% in experiment [5]; -4.2% in experiment [6].
`O=C1NC(N2CCCCC2)=N/C1=C\c1ccccc1`: the growth inhibition was 25.7% in experiment [1]; -8.45% in experiment [2]; -6.1% in experiment [3]; 23.7% in experiment [4]; -10.5% in experiment [5]; -16.4% in experiment [6].
Consider `OC1c2ccccc2-c2ccc(Cl)cc21` (stereo unspecified), for which the growth inhibition was 23.8% in experiment [1]; 14.2% in experiment [2]; -7.15% in experiment [3]; -32.2% in experiment [4]; 4.15% in experiment [5]; 14.9% in experiment [6].
As for `CCCN(Cc1ccccc1)CC(O)c1ccc(Cl)cc1` (stereo unspecified), the growth inhibition in experiment [1] is 0.95%; in experiment [2], 3.5%; in experiment [3], 32.2%; in experiment [4], 2.95%; in experiment [5], 32.9%; in experiment [6], 20.1%.
Turning to `CC(=O)OCC1OC(n2nnc(CCl)c2CCl)C(OC(C)=O)C(OC(C)=O)C1OC(C)=O` (stereo unspecified), the growth inhibition is 38.5% in experiment [1]; 8.7% in experiment [2]; 0.5% in experiment [3]; -3.15% in experiment [4]; -0.25% in experiment [5]; 8.45% in experiment [6].
As for `O=C1CCCNc2c(Br)cc(Br)cc21`, the growth inhibition is 49.2% in experiment [1]; 24.7% in experiment [2]; 14.2% in experiment [3]; 8.6% in experiment [4]; 46.5% in experiment [5]; 14.8% in experiment [6].
In the case of `Cc1ccc(C(=O)c2ccc(C)cc2)cc1`, the growth inhibition in experiment [1] was -2.55%; in experiment [2], -4.45%; in experiment [3], 13%; in experiment [4], -3.7%; in experiment [5] it was 6.3%; in experiment [6] it was 15.1%.
Turning to `O=C1CC(c2ccccc2)=NN1c1ccccc1`, the growth inhibition in experiment [1] was -8.3%; in experiment [2], -25.4%; in experiment [3] it was -5.55%; in experiment [4], 9.5%; in experiment [5], -23.8%; in experiment [6] it was 18.6%.
Regarding `O=C(COc1ccc(Cl)c(Cl)c1)Nc1cccc(C(=O)CCl)c1`, the growth inhibition is 36.6% in experiment [1]; 50% in experiment [2]; 45.5% in experiment [3]; 9.1% in experiment [4]; 81.3% (active) in experiment [5]; 62.8% in experiment [6].
For the molecule `CC(C)C(NC(=O)c1ccccc1C(=O)O)c1ccccc1` (stereo unspecified), the growth inhibition was 6.3% in experiment [1]; -7.35% in experiment [2]; 7.1% in experiment [3]; 4.45% in experiment [4]; 29.6% in experiment [5]; -3.7% in experiment [6].
Regarding `COc1cc2c3c(c1)nc(C)n3C(=O)C(c1ccccc1)S2` (stereo unspecified), the growth inhibition in experiment [1] was -17.6%; in experiment [2], -5.3%; in experiment [3], -26.3%; in experiment [4] it was 4.1%; in experiment [5], 21.6%; in experiment [6], -23.6%.
With `CCOC(=O)C(C(=O)c1cccnc1)C(C(=O)OCC)C(=O)c1cccnc1` (stereo unspecified), the growth inhibition was 5.1% in experiment [1]; 20.9% in experiment [2]; 6% in experiment [3]; 20.4% in experiment [4]; 12.1% in experiment [5]; 5.55% in experiment [6].
As for `CN(C)CCNC(=O)c1cccc2c(Nc3ccc(S(N)(=O)=O)cc3)c3ccccc3nc12`, the growth inhibition is -43.7% in experiment [1]; 4% in experiment [2]; -43.1% in experiment [3]; 17.9% in experiment [4]; -23.6% in experiment [5]; 11.1% in experiment [6].
Turning to `S=C(Nc1ccccc1)Nc1ccccc1S`, the growth inhibition was -15.4% in experiment [1]; -19.8% in experiment [2]; 6.75% in experiment [3]; -20.4% in experiment [4]; 14.7% in experiment [5]; -18.9% in experiment [6].
In the case of `CC12CCC3[C@@H](CC3(C)C)C(O)(CCC1=O)C2` (stereo partly specified), the growth inhibition was -10.4% in experiment [1]; -9.35% in experiment [2]; -10.8% in experiment [3]; -23.9% in experiment [4]; -5.35% in experiment [5]; -57.1% in experiment [6].
On to `COc1ccc(N=Cc2ccc(C#N)cc2)cc1`, for which the growth inhibition was 9.4% in experiment [1]; -25.2% in experiment [2]; -7.15% in experiment [3]; 7.95% in experiment [4]; -12.8% in experiment [5]; -4.9% in experiment [6].
As for `CCCC1(c2ccccc2)CNC(=O)NC1`, the growth inhibition in experiment [1] is -3.8%; in experiment [2], 19.5%; in experiment [3], 1.8%; in experiment [4], -9%; in experiment [5], 3.25%; in experiment [6], -2.95%.
For the molecule `CCOc1ccccc1NC(=O)C(Br)C(Br)c1ccccc1` (stereo unspecified), the growth inhibition is -1.1% in experiment [1]; 0.65% in experiment [2]; 30.9% in experiment [3]; -20.9% in experiment [4]; 20.1% in experiment [5]; 42.3% in experiment [6].
Take `Cc1ccnc(N=C(N)Nc2cc(C)ccn2)c1`: the growth inhibition in experiment [1] is 19.6%; in experiment [2], 26.4%; in experiment [3], 13.1%; in experiment [4], 11.2%; in experiment [5] it was 6.75%; in experiment [6] it was 8.85%.
As to `CC(C)(C)[Si](C)(C)OCC1OC(n2cnc3c(N)ncnc32)C(O)C1O` (stereo unspecified), the growth inhibition in experiment [1] was -12.4%; in experiment [2], -15.2%; in experiment [3], 4.85%; in experiment [4] it was -0.2%; in experiment [5], 3.5%; in experiment [6] it was -2.35%.

Values taken from PubChem BioAssay (NCI).
